The source made the active and inactive calls.
What was measured:
[1] = target: Albumin (Bos taurus) (UniProt P02769); experiment: compounds binding labelled BSA control protein – biochemical, small-molecule microarray, Alexa647 label, 635/667 nm fluorescence, artefact control for SMM control protein annotation, profiling panel (AID 1118); settings: BSA-A647 binding, fluorescence 635 nm, higher = more signal;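 note: score merges 667 nm emission intensity and signal-to-noise per printed compound spot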
Albumin (Bos taurus), sequence (P02769 whole entry, looked up): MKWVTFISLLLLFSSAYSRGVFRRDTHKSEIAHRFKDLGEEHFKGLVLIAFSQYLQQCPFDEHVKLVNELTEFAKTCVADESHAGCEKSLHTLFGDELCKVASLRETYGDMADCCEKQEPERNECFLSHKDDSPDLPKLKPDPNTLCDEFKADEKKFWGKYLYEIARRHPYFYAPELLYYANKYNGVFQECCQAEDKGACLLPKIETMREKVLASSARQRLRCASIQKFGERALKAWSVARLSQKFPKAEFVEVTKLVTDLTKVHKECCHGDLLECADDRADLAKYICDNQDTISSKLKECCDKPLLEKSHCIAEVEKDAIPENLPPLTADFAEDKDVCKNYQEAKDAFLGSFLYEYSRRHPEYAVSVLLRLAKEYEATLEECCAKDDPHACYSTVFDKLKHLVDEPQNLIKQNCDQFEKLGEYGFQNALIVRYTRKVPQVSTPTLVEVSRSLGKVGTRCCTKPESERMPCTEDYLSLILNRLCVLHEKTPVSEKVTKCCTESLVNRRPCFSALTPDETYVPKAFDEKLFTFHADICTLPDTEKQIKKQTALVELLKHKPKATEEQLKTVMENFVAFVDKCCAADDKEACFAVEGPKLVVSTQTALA

[2] = probe aXIP binding to arrayed compounds – biochemical, NeuroSMM set, 635/667 nm fluorescence, primary screen (AID 1119); settings: small-molecule microarray, higher = more signal, called active from +8 up or from −8 down;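 note: probe is the protein aXip251-270 applied at 1 µg/mL to compound-printed slides; binding of probe to printed compounds measured as 667 nm fluorescence plus signal to noise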
[3] = probe aNOTCH3 binding on compound microarray – biochemical, small-molecule microarray, 635/667 nm fluorescence, primary screen (AID 1120); settings: higher = more signal;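 note: probe is a biotin-tagged antibody raised against NOTCH3 rather than NOTCH3 protein; score merges spot fluorescence near 667 nm with spot signal to noise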
[4] = probe aNOTCH2 binding on compound microarray – biochemical, small-molecule microarray, 635/667 nm fluorescence, primary screen (AID 1121); settings: higher = more signal;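 note: score merges feature fluorescence read at 667 nm with its signal to noise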
[5] = target: Carbonic anhydrase 2 (Homo sapiens) (UniProt P00918); experiment: compounds binding carbonic anhydrase 2 – biochemical, small-molecule microarray, Alexa647-labelled CAII, profiling panel (AID 1122); settings: CAII-A647 binding fluorescence, higher = more signal
[6] = COS7 lysate on small-molecule microarray, probe aHis, 635 nm (AID 1123); settings: COS7 cell lysate, fluorescence, higher = more signal;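 note: z-score combines 667nm fluorescence intensity with signal-to-noise per printed compound spot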
[7] = probe aLAP1 signal on lysate-treated microarray – cell lysate, small-molecule microarray, COS7 lysate, primary screen (AID 1124); settings: probe aLAP1, fluorescence, higher = more signal;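 note: lysate comes from COS7 cells expressing LAP1 and is applied at 0.3 µg/mL; score merges spot fluorescence near 667 nm with signal-to-noise over triplicate slides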
[8] = tested on: Sam68 (KHDRBS1); experiment: compounds binding KHDRBS1 protein – biochemical, small-molecule microarray, 635 nm fluorescence, primary screen (AID 1125); settings: higher = more signal;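 note: score merges 667 nm channel intensity with signal to noise over triplicate slides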
[9] = tested on: Chordin-like protein 2 (CHRDL2); experiment: compounds binding chordin-like 2 – biochemical, small-molecule microarray, 635 nm fluorescence, primary screen (AID 1126); settings: fluorescence 635 nm, higher = more signal;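 note: printed compound slides probed with Chrdl2 protein at 4 µg/mL for 1 h at 4 C; score merges 667 nm emission intensity with signal to noise over three replicate slides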
[10] = target: Concanavalin-A (Canavalia ensiformis) (UniProt P02866); experiment: compounds binding concanavalin A lectin – biochemical, small-molecule microarray, Alexa647 label, 635 nm, artefact control for SMM control protein annotation, primary screen (AID 1127); settings: ConA-A647 binding fluorescence, higher = more signal;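 note: z combines 667 nm emission intensity with signal-to-noise across three replicate slides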
Concanavalin-A (Canavalia ensiformis), sequence (P02866 whole entry, looked up): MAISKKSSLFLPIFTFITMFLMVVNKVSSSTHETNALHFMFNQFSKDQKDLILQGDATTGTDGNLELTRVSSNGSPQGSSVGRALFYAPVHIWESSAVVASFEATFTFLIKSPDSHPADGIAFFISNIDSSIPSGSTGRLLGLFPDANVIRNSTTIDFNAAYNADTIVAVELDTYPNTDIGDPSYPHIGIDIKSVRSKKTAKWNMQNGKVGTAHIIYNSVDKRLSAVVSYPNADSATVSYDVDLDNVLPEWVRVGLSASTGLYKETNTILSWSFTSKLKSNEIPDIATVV

[11] = compounds binding Alexa647 anti-His antibody – biochemical, small-molecule microarray, 635 nm fluorescence, artefact control for SMM control protein annotation, primary screen (AID 1128); settings: higher = more signal;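 note: score merges feature fluorescence with signal-to-noise for each printed compound spot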
[12] = tested on: Human papillomavirus type 1a E7 protein (residues 1-88); experiment: HPV1a E7 small-molecule binders, primary screen, biochemical, small-molecule microarray, residues 1-88, 635 nm (AID 1129); settings: small-molecule microarray binding, fluorescence 635 nm; higher = more signal
[13] = target: Focal adhesion kinase 1 (Homo sapiens) (UniProt Q05397); experiment: PTK2 protein binding on printed compound slides – biochemical, small-molecule microarray, 635/667 nm fluorescence, BSA, DTT, primary screen (AID 1130); settings: 635 nm fluorescence, higher = more signal;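 note: composite of spot emission at 667 nm and signal to noise over triplicate slides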
Focal adhesion kinase 1 (Homo sapiens), sequence (Q05397 whole entry, looked up): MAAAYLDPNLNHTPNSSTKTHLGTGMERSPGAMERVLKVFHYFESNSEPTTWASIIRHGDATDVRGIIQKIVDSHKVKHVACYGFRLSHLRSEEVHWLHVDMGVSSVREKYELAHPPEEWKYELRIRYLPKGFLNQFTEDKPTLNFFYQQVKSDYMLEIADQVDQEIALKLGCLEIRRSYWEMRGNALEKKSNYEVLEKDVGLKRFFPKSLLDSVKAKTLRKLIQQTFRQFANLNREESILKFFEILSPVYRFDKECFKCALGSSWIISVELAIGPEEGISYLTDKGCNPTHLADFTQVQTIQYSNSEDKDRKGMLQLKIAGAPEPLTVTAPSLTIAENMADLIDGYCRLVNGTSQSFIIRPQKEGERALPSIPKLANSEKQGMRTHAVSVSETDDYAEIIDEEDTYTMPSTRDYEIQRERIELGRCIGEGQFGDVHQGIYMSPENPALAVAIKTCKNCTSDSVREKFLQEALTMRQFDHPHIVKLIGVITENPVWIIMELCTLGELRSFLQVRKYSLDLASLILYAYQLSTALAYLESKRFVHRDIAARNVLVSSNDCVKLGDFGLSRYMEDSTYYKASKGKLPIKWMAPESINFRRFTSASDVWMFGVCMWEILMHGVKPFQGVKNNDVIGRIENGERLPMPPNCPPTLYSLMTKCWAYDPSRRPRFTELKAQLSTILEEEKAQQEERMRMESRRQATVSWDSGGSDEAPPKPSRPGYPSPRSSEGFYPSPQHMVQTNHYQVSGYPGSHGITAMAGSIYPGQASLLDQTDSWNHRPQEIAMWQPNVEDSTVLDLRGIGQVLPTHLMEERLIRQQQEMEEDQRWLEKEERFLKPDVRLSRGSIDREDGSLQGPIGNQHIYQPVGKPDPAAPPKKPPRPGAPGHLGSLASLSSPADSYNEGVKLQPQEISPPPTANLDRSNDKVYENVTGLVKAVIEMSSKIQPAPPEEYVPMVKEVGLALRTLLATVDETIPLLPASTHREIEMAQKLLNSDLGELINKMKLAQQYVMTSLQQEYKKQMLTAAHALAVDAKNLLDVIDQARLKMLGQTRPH

[14] = tested on: Fibrinogen (Alexa647-labelled); experiment: Alexa647-fibrinogen binding to printed small molecules – biochemical, small-molecule microarray, 635/667 nm fluorescence, artefact control for SMM control-protein annotation, profiling panel (AID 1131); settings: fibrinogen-A647 binding fluorescence, higher = more signal;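 note: z-score merges 667 nm fluorescence with per-spot signal-to-noise over triplicate slides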
[15] = target: Follistatin (Homo sapiens) (UniProt P19883); experiment: FST protein binding to printed compounds – biochemical, small-molecule microarray, 635/667 nm fluorescence, primary screen (AID 1132); settings: 635 nm fluorescence, higher = more signal
Follistatin (Homo sapiens), sequence (P19883 whole entry, looked up): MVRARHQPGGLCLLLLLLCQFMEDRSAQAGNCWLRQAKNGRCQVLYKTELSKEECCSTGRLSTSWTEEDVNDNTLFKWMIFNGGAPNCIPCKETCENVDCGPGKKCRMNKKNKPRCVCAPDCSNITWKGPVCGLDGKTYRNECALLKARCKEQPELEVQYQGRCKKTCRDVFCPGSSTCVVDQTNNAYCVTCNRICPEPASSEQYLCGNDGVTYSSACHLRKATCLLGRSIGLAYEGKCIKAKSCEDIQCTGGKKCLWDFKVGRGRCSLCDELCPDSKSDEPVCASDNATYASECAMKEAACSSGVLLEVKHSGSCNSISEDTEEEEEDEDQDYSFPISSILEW

[16] = target: Fibroblast growth factor 2 (Homo sapiens) (UniProt P09038); experiment: basic fibroblast growth factor binding to printed compounds – biochemical, small-molecule microarray, 635/667 nm fluorescence, primary screen (AID 1133); settings: FGF2, fluorescence 635/667, higher = more signal
Fibroblast growth factor 2 (Homo sapiens), sequence (P09038 whole entry, looked up): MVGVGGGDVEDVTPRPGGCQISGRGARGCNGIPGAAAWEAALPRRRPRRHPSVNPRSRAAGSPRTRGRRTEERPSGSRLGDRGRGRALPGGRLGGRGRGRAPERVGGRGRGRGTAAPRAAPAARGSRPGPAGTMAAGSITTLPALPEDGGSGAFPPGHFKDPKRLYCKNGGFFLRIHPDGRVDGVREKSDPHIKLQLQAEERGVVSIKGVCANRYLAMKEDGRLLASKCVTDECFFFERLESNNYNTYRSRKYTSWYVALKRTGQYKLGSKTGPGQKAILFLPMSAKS

[17] = JC-1 mitochondrial potential readout, lung cancer cells – cell-based, A549, JC-1 fluorescence, basal, 24 h, 100 nL, profiling panel (AID 1138); settings: higher = more signal;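 note: A549 lung adenocarcinoma cells under basal conditions with no added stimulus; test concentration not given here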
[18] = tested on: Lefty1; experiment: Lefty1 protein binding to printed compounds – biochemical, small-molecule microarray, 635/667 nm fluorescence, primary screen (AID 1139); settings: fluorescence 635/667, higher = more signal
[19] = tested on: wheat germ agglutinin (Triticum aestivum), Alexa647-labelled; experiment: Alexa647-WGA lectin binding to printed small molecules – biochemical, small-molecule microarray, 635/667 nm fluorescence, artefact control for SMM control-protein annotation, profiling panel (AID 1140); settings: WGA-A647 binding, 635 nm fluorescence, higher = more signal;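 note: score merges 667 nm feature emission with signal to noise over triplicate slides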
[20] = target: Luciferin 4-monooxygenase (Photinus pyralis) (UniProt P08659); experiment: inhibition of purified Photinus pyralis luciferase – biochemical, luminescence, purified enzyme, 2006 set, primary screen (AID 1141); settings: purified firefly luciferase, SteadyGlo luminescence, 30 min; higher = more signal, called active from +8 up or from −8 down;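 note: cell-free assay with purified firefly luciferase at 100 ng per well in PBS; test concentration not given here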
Luciferin 4-monooxygenase (Photinus pyralis), sequence (P08659 whole entry, looked up): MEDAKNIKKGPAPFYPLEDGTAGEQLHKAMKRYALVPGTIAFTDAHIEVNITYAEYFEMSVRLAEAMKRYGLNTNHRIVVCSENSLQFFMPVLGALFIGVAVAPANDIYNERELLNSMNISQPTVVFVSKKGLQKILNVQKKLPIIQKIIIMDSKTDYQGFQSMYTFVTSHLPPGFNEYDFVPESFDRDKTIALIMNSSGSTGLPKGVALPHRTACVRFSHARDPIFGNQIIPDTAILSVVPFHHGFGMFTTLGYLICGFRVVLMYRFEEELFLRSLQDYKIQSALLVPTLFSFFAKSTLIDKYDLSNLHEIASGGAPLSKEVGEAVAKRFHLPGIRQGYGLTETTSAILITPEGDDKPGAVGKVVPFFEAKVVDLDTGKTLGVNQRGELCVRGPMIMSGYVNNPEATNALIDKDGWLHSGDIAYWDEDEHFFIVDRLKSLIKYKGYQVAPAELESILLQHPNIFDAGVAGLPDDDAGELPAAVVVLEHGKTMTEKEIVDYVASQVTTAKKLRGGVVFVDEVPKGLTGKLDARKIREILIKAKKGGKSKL

SMILES: C=CCC(OC(C)=O)[C@@H]1[C@@H](N(Cc2ccc(-c3cccc(C(F)(F)F)c3)o2)C(=O)Cc2ccc(F)cc2)c2cc(OCCCO)ccc2N1C(=O)Cc1ccc2ccccc2c1 (stereo not given in full)
- composite z-score [1]: -0.0508
- composite Z-score [2]: -0.186 (inactive)
- composite z-score [3]: -0.182
- composite z-score [4]: -0.104
- composite z-score [5]: -0.25
- composite z-score [6]: 0.121
- composite z-score [7]: -0.169
- composite z-score [8]: -2.04
- composite z-score [9]: 0.0229
- composite z-score [10]: -0.492
- composite z-score [11]: 0.114
- composite z-score [12]: -1.33
- composite z-score [13]: -0.216
- composite z-score [14]: -0.193
- composite z-score [15]: 0.112
- composite z-score [16]: -0.599
- z-score [17]: 0.696
- composite z-score [18]: -0.482
- composite z-score [19]: 0.0382
- z-score [20]: -0.442 (inactive)

SMILES: CC(=O)NCCCC[C@@H]1NC(=O)[C@H]2C[C@@H](C(=O)NCCCCCCNC(=O)CS)[C@@H](c3cccc(OCCO)c3)N2C1=O
- composite z-score [1]: -0.637
- composite Z-score [2]: 0.381 (inactive)
- composite z-score [3]: -0.0647
- composite z-score [4]: -0.108
- composite z-score [5]: 0.592
- composite z-score [6]: 1.84
- composite z-score [7]: 0.537
- composite z-score [8]: 1.28
- composite z-score [9]: 0.487
- composite z-score [10]: 0.447
- composite z-score [11]: 3.57
- composite z-score [12]: 0.937
- composite z-score [13]: 0.612
- composite z-score [14]: -0.256
- composite z-score [15]: 1.36
- composite z-score [16]: 1.63
- z-score [17]: -0.0905
- composite z-score [18]: 0.0938
- composite z-score [19]: 0.184
- z-score [20]: -0.399 (inactive)

SMILES: Cc1ccc(N2C(=O)c3ccccc3[C@](C)(C(=O)NCCCN(C)C)[C@@H]2c2ccc(CO)cc2)nc1
- composite z-score [1]: 0.656
- composite Z-score [2]: -0.392 (inactive)
- composite z-score [3]: -0.0984
- composite z-score [4]: -0.13
- composite z-score [5]: 0.281
- composite z-score [6]: 0.93
- composite z-score [7]: -0.728
- composite z-score [8]: 0.276
- composite z-score [9]: -1.19
- composite z-score [10]: 0.0368
- composite z-score [11]: -0.479
- composite z-score [12]: -0.254
- composite z-score [13]: 0.304
- composite z-score [14]: -0.18
- composite z-score [15]: 0.351
- composite z-score [16]: -1.21
- z-score [17]: 0.361
- composite z-score [18]: -0.28
- composite z-score [19]: -0.0926
- z-score [20]: -0.156 (inactive)

SMILES: CC(C)=CCCC(C)=CC(O)C1C=CC2C(=O)NC(=O)C2N1Nc1ccc(Cl)cc1Cl (stereo not given)
- composite z-score [1]: 0.909
- composite Z-score [2]: -0.0883 (inactive)
- composite z-score [3]: 0.0952
- composite z-score [4]: -0.0464
- composite z-score [5]: 0.596
- composite z-score [6]: 1.49
- composite z-score [7]: 1.36
- composite z-score [8]: 0.623
- composite z-score [9]: 0.307
- composite z-score [10]: 0.623
- composite z-score [11]: 0.0944
- composite z-score [12]: 1.19
- composite z-score [13]: 1.15
- composite z-score [14]: 0.44
- composite z-score [15]: 1.29
- composite z-score [16]: -0.935
- z-score [17]: -0.974
- composite z-score [18]: 0.0724
- composite z-score [19]: 0.863
- z-score [20]: -0.889 (inactive)

SMILES: COC(=O)[C@@]1(Cc2ccccc2)[C@H]2c3cc(C(=O)N(C)C)n(CCSC(=N)N)c3C[C@H]2CN1C(=O)c1ccccc1
- composite z-score [1]: -0.107
- composite Z-score [2]: 1.22 (inactive)
- composite z-score [3]: 0.0159
- composite z-score [4]: 0.0591
- composite z-score [5]: 0.877
- composite z-score [6]: 0.778
- composite z-score [7]: 1.63
- composite z-score [8]: -1.71
- composite z-score [9]: -0.721
- composite z-score [10]: -1.36
- composite z-score [11]: 0.367
- composite z-score [12]: 0.336
- composite z-score [13]: 0.117
- composite z-score [14]: 0.869
- composite z-score [15]: -0.239
- composite z-score [16]: 0.277
- z-score [17]: 0.378
- composite z-score [18]: -0.318
- composite z-score [19]: 0.164
- z-score [20]: 1.13 (inactive)

SMILES: COc1ccc(C(O)C2C=CC3C(=O)NC(=O)C3N2Nc2ccc(Cl)cc2Cl)c2ccccc12 (stereo not given)
- composite z-score [1]: 0.678
- composite Z-score [2]: 0.309 (inactive)
- composite z-score [3]: 0.0328
- composite z-score [4]: 0.0856
- composite z-score [5]: 0.602
- composite z-score [6]: 1.94
- composite z-score [7]: 0.709
- composite z-score [8]: 0.35
- composite z-score [9]: -0.359
- composite z-score [10]: 0.934
- composite z-score [11]: 1.54
- composite z-score [12]: 1.15
- composite z-score [13]: 0.486
- composite z-score [14]: 0.925
- composite z-score [15]: 0.797
- composite z-score [16]: -0.19
- z-score [17]: -0.209
- composite z-score [18]: -0.0846
- composite z-score [19]: 1.19
- z-score [20]: -1.93 (inactive)

SMILES: CN(C)C(=O)[C@@]1(Cc2ccccc2CN=[N+]=[N-])COC(c2ccc(OCCCO)cc2)=N1
- composite z-score [1]: 0.819
- composite Z-score [2]: -0.0705 (inactive)
- composite z-score [3]: -0.0048
- composite z-score [4]: -0.156
- composite z-score [5]: 0.572
- composite z-score [6]: 1.78
- composite z-score [7]: -0.0884
- composite z-score [8]: 0.0673
- composite z-score [9]: -0.781
- composite z-score [10]: 1.04
- composite z-score [11]: 1.81
- composite z-score [12]: 1.15
- composite z-score [13]: 0.652
- composite z-score [14]: 0.949
- composite z-score [15]: -0.0539
- composite z-score [16]: -0.572
- z-score [17]: 1.43
- composite z-score [18]: -0.42
- composite z-score [19]: 0.603
- z-score [20]: 1.15 (inactive)

SMILES: COc1ccccc1CN1C(=O)c2ccccc2[C@](Cc2ccccc2I)(C(=O)NCC(C)C)[C@@H]1c1ccc(CO)cc1
- composite z-score [1]: -0.133
- composite Z-score [2]: 0.688 (inactive)
- composite z-score [3]: -0.0693
- composite z-score [4]: -0.0241
- composite z-score [5]: 0.542
- composite z-score [6]: 1.97
- composite z-score [7]: 0.675
- composite z-score [8]: 0.781
- composite z-score [9]: -0.483
- composite z-score [10]: 0.792
- composite z-score [11]: -0.718
- composite z-score [12]: 0.654
- composite z-score [13]: -0.299
- composite z-score [14]: 0.378
- composite z-score [15]: 1.05
- composite z-score [16]: 0.133
- z-score [17]: 2.54
- composite z-score [18]: -0.803
- composite z-score [19]: 0.0043
- z-score [20]: -1.22 (inactive)

SMILES: CCOC(=O)C[C@H]1[C@H](OC(=O)c2ccccc2-c2ccccc2)[C@@H](NC(=O)C2CCCCC2)c2cc(OCCCO)ccc2N1C(=O)c1ccc2ccccc2n1
- composite z-score [1]: 0.632
- composite Z-score [2]: 0.0805 (inactive)
- composite z-score [3]: 0.0553
- composite z-score [4]: -0.037
- composite z-score [5]: 0.258
- composite z-score [6]: 0.249
- composite z-score [7]: 0.358
- composite z-score [8]: 1.07
- composite z-score [9]: 0.162
- composite z-score [10]: -0.0181
- composite z-score [11]: 0.316
- composite z-score [12]: 0.667
- composite z-score [13]: 0.853
- composite z-score [14]: 0.593
- composite z-score [15]: 1.15
- composite z-score [16]: 0.889
- z-score [17]: 0.309
- composite z-score [18]: 1.09
- composite z-score [19]: 0.27
- z-score [20]: 0.595 (inactive)

SMILES: C=CCN1C(=O)[C@@]2(O[C@@H](CCn3cc([C@H](O)c4ccccc4)nn3)[C@H]([Si](C)(C)c3ccc(OC)cc3)[C@H]2C)c2cc(N3C(=O)c4cccc5cccc3c45)ccc21
- composite z-score [1]: 0.0345
- composite Z-score [2]: -0.212 (inactive)
- composite z-score [3]: -0.272
- composite z-score [4]: -0.223
- composite z-score [5]: 0.106
- composite z-score [6]: 0.436
- composite z-score [7]: 0.0703
- composite z-score [8]: -0.233
- composite z-score [9]: -1.02
- composite z-score [10]: 0.341
- composite z-score [11]: 0.338
- composite z-score [12]: -0.526
- composite z-score [13]: -0.204
- composite z-score [14]: -0.295
- composite z-score [15]: -0.638
- composite z-score [16]: -0.722
- z-score [17]: 1.36
- composite z-score [18]: -0.475
- composite z-score [19]: -0.22
- z-score [20]: -0.0152 (inactive)
